A number with no mark means an inactive call. The rule behind the calls is not given here.

This assay deals with Pantothenate synthetase (Mycobacterium tuberculosis (strain ATCC 25618 / H37Rv)) (UniProt P9WIL5). Put plainly: Coupled enzyme confirmation of inhibitors against recombinant Mtb PanC (AID 375).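 Note: 0% = full reaction with vehicle and 100% = no enzyme background.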 Particulars: coupled enzyme assay; at 10 µM, stronger effect = higher value.
Sequence of Pantothenate synthetase (Mycobacterium tuberculosis (strain ATCC 25618 / H37Rv)) (P9WIL5 whole entry, looked up): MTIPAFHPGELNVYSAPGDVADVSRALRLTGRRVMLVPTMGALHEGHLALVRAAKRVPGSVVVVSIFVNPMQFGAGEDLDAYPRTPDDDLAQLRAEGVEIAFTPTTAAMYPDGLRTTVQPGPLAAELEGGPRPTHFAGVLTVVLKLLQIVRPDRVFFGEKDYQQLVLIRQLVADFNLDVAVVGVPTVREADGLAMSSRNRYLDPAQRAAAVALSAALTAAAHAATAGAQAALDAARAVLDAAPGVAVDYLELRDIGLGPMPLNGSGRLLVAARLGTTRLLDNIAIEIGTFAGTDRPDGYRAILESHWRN
Broadly, the inhibition is the relative decrease from the control value, in per cent. For `Cc1c(C(=O)N2CCCC2)sc(NC(=O)c2cccs2)c1C#N`, the inhibition is 0%. The figure for `O=C(NCc1cccs1)C1CC(c2ccccc2O)=NO1` (stereo unspecified) is 5%; for `CCOC(=O)C(C)On1c(SC(C)C(=O)OCC)nc2ccccc2c1=O` (stereo unspecified) it is 0%; for `CC1=CCC2C(=O)N(c3nc(C)cc(C)n3)C(=O)C2C1` (stereo unspecified) it is 0%. Then `Cn1nnnc1SCC(=O)Nc1ccccc1C(=O)NCc1ccccc1`, with 0%; and `COc1ccc2c(c1)c(CC(=O)OCC(=O)O)c(C)n2C(=O)c1ccc(Cl)cc1`, with 0%. The figure for `CN1CCN(c2nc3c(c(=O)n(C)c(=O)n3C)n2Cc2cccc3ccccc23)CC1` is 0%; for `Cc1cc(C)c2c(n1)nn1c(C3CC3)cc(C(F)(F)F)nc21` it is 5%; for `COCCn1c(=NC(=O)CSC(C)=O)sc2cc(F)ccc21` it is 12%. For `COc1cccc2c1C(=O)c1c(O)c3c(c(O)c1C2=O)C[C@@](O)(C(C)=O)C[C@@H]3O[C@H]1C[C@H](N)[C@H](O)[C@H](C)O1`, the inhibition is 0%.

As for `COc1ccc(-c2ccc(-c3noc(-c4ccccc4)n3)c(OC)n2)cc1`, the inhibition is 3%. The figure for `COc1cc(NC(=O)Nc2cccc(Cl)c2)c(OC)cc1NC(=O)CN1CCCCC1` is 2%; for `C1=CC2CC1CC2CN1CCN(c2ccccc2)CC1` (stereo unspecified) it is 5%; for `CC1(C)CC(=O)C(CC2=C(O)CC(C)(C)CC2=O)=C(O)C1` it is 4%.

Regarding `CCOC(=O)C1=C(CSc2nc(C)cc(C)c2C#N)OC(N)=C(C#N)C1c1cccs1` (stereo unspecified), the inhibition was 2%.

With `O=C(CSc1nnc(-c2ccco2)n1CC1CCCO1)NC1CCCC1` (stereo unspecified), the inhibition is 0%.

The values above are taken from PubChem BioAssay.
